# According to paper PMC11024108:
# Biological target: T1, Monocarboxylate transporter 1 (UniProt P53985)
# T1 sequence: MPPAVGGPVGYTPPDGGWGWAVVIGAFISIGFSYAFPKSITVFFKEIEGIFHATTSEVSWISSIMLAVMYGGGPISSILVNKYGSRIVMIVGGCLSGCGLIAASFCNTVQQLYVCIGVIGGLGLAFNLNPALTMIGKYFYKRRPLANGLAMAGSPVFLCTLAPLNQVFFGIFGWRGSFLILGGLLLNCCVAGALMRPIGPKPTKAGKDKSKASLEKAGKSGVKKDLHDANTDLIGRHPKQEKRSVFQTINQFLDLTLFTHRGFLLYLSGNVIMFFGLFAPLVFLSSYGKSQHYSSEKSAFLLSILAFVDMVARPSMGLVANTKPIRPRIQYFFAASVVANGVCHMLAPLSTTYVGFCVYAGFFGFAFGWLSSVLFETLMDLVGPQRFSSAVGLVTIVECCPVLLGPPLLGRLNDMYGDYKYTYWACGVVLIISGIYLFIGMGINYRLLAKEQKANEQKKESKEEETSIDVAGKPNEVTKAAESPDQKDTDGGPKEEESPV
# Assay: cross-link between two proteins; cross-linking mass spectrometry
substance,measurement,value
"Sodium/potassium-transporting ATPase subunit alpha-1, P05023",listed as a hit,yes
